Source: PubChem BioAssay (NCATS)
Values joined by “and” are separate entries in the source; they are usually repeats but may differ in a detail not shown here. Equal values may be shown once. Results filed as inconclusive are left out. A number with no mark means an inactive call. Active and inactive are the calls of the source. Calls come from the whole dose curve; as a rule, active = well fitted inhibition curve with a large enough effect; inconclusive = small, poorly fitted or top-dose-only effect; inactive = flat fitted curve, though single readings scatter. Where a SMILES comes first, the peptide text is derived from it. [ ]: non-standard residue; d: D form. 2Abz = Nc1ccccc1C(=O)O

Test system: CRL-7250
Assay: Cytotoxic Profiling of Annotated Libraries Using Quantitative High-Throughput Screening (AID 1296008); note: nearly all actives have a fitted effect of over 60% in size
Conditions: Five cell lines viability, CellTiter-Glo ATP luminescence, 48-72 h; max response: hits give low values
Summary of the method: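 Cells exposed to compounds for 48 or 72 hr at 37 degrees Celsius. Viability read as ATP-coupled luminescence with CellTiter-Glo after 10 min at room temperature.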
% is set by controls: 0 for no effect and ±100 for the full control effect; potency is the fitted concentration of half-maximal effect.

Row | SMILES | max response [%] | outcome | Potency
1 | CC1(C)CCCC2(C)C1C(O)C=C(CO)C2(O)C(=O)O (stereo not given) | 3.48 | – | –
2 | C#C[C@]1(O)CC[C@H]2[C@@H]3CCC4=C/C(=N/O)CC[C@@H]4[C@H]3CC[C@@]21CC | 4.4 | – | –
3 | O=C(OCC12OC1C=CC(OC(=O)c1ccccc1)C2O)c1ccccc1 (stereo not given) | 4.27 | – | –
4 | COc1cc(CC(COC2OC(CO)C(O)C(O)C2O)c2cc(/C=C/CO)cc(OC)c2O)ccc1O (stereo not given) | – | inactive | –
5 | CC(c1c[nH]c2ccccc12)C(O)C(=O)O (stereo not given) | -1.71 | – | –
6 | CC1=CC(=O)OC(C)(CC(C)(O)C(=O)O)C1 (stereo not given) | -4.45 | – | –
7 | CC(O)C(O)/C=C/C=C/C(=O)O[C@@H]1C=C2COC(=O)[C@]2(O)[C@@]2(C)CCCC(C)(C)C12 (stereo not given in full) | 3.05 | – | –
8 | CC(=O)c1c(C)cc(O)cc1O[C@@H]1O[C@H](CO)[C@@H](O)[C@H](O)[C@H]1O | -5.78 | – | –
9 | N[C@@H](CC(=O)N1CCn2c(nnc2C(F)(F)F)C1)Cc1[nH]nc2c(F)c(F)ccc12 | -0.191 | – | –
10 | C[C@@H]1O[C@@H](O[C@@H]2[C@@H](O)[C@@H](O)[C@H](O[C@@H]3[C@@H](O)[C@@H](O[C@]4(CO)O[C@H](CO)[C@@H](O)[C@@H]4OC(=O)/C=C/c4ccc(O)cc4)O[C@H](CO)[C@H]3OC(=O)/C=C/c3ccc(O)cc3)O[C@H]2C)[C@H](O)[C@H](O)[C@H]1O | -4.29 | – | –
11 | C[C@@H]1CC[C@]2(C)C3(C)CC[C@@]2(OC3=O)[C@@]12C[C@H](c1ccoc1)OC2=O | -6.81 | – | –
12 | C=CC1(C)CC(O)C2(CCC3C(C)(C(=O)O)CCCC3(C)C2=O)C1 (stereo not given) | -1.04 | – | –
13 | COC1CCCC/C(C)=C/C2C=C(C)C(C)C3C(CC(C)C)NC(=O)C23C(=O)C1 (stereo not given) | – | inactive | –
14 | CCS(=O)(=O)N1CCC([C@@H](C)n2c(C)c(C(=O)NCc3c(OC)cc(C)[nH]c3=O)c3ccccc32)CC1 | – | inactive | –
15 | CNC(=O)c1ccc2cc([C@@]3(O)CCn4cncc43)ccc2c1 | – | inactive | –
16 | C=C1CC2C3(C)C(OC(C)=O)CC(=O)OC(C)(C)C3C(O)C(OC(C)=O)C2(C)C2C(=O)OC(C)C(=O)C12C (stereo not given) | -7.53 | – | –
17 | O=c1ccn([C@@H]2O[C@H](CO)[C@@H](O)[C@H]2O)c(=O)[nH]1 | -8.67 | – | –
18 | NS(=O)(=O)OC[C@@H]1C[C@@H](n2ccc3c(N[C@H]4CCc5ccccc54)ncnc32)C[C@@H]1O | – | – | 1.3 µM (active) and 651 nM (active)
19 | COc1ccc(C)c2sc(NC(=O)c3ccncc3)nc12 | – | inactive | –
20 | C=C[C@](C)(CC/C=C(\C)C(=O)O)O[C@@H]1OC[C@H](O)[C@H](O)[C@H]1O | -0.0118 | – | –

Row | SMILES | max response [%] | outcome | Potency
21 | O=C(O)CCc1cc2ccoc2cc1O[C@@H]1O[C@H](CO[C@@H]2OC[C@](O)(CO)[C@H]2O)[C@@H](O)[C@H](O)[C@H]1O | -5.99 | – | –
22 | C=C1CCC2C(C)(C(=O)O)CC(O)CC2(C)C1CC/C(C)=C/C(=O)O (stereo not given) | -3.85 | – | –
23 | CCOC(=O)c1ccnc(CNCC(=O)N(CC)CCN(C)C)c1 | 3.74 | – | –
24 | C[C@@H]1C(=O)O[C@H]2CC34[C@H]5C[C@@H](C(C)(C)C)C36[C@@H](OC(=O)[C@@H]6O)OC4(C(=O)O5)[C@]21O (stereo not given in full) | -2.58 | – | –
25 | CC(C)CC(=O)OC[C@H]1O[C@@](COC(=O)CC(C)C)(O[C@H]2O[C@H](CO)[C@@H](O)[C@H](O)[C@H]2O)[C@@H](OC(=O)CC(C)C)[C@@H]1OC(=O)CC(C)C | -0.942 | – | –
26 | CC[C@@H](c1ccc(F)c(F)c1)n1c(C(=O)OC)c(-c2ccno2)[nH]c1=S | -7.34 | – | –
27 | C[C@@H]1CC[C@]2(C(=O)O[C@@H]3O[C@H](CO)[C@@H](O)[C@H](O)[C@H]3O)CC[C@]3(C)C(=CCC4[C@@]5(C)C[C@@H](O)[C@H](O)C(C)(C)C5CC[C@]43C)C2[C@]1(C)O (stereo not given in full) | – | inactive | –
28 | OCc1ccccc1O[C@@H]1O[C@H](CO)[C@@H](O)[C@H](O)[C@H]1O | -0.323 | – | –
29 | O=S(=O)(Nc1ccc(C(O)(C(F)(F)F)C(F)(F)F)cc1)c1cccs1 | 2.89 | – | –
30 | CCC(C)C1NC(=O)C2CCCN2C(=O)C(C(C)C)NC(=O)c2ccccc2NC(=O)C(Cc2ccc(O)cc2)NC(=O)C(C)NC(=O)C(C(C)O)NC1=O (stereo not given) (cyclo([2Abz]VPITAY); configuration not given here) | -3.19 | – | –
31 | CC1CCC2(O1)C(C)(C)CC(O[C@@H]1O[C@H](CO[C@@H]3OC[C@](O)(CO)[C@H]3O)[C@@H](O)[C@H](O)[C@H]1O)CC2(C)O (stereo not given in full) | -0.207 | – | –
32 | CC(C)=CCc1ccc(Oc2c(O)cc(C)cc2CO)c(C(=O)O)c1O | -1.26 | – | –
33 | COc1cc(CCc2ccccc2)c(C(=O)O)c2c1CC(C(C)(C)O)O2 (stereo not given) | – | inactive | –
34 | CCCCS(=O)(=O)Nc1ncnc(OCCOc2ncc(Br)cn2)c1-c1ccc(Br)cc1 | -8.77 | – | –
35 | CC1(C(=O)O)CCCC2(C)C1CCC13CC(CCC21)C1(CO)OC31 (stereo not given) | -3.21 | – | –
36 | CC1CCC23COC(=O)C2=CC(O)CC3C1(C)CCC1=CC(=O)OC1O (stereo not given) | – | inactive | –
37 | C[C@]1(OC(=O)/C=C/c2ccccc2)C[C@H](O)[C@]2(O)C=CO[C@@H](O[C@@H]3O[C@H](CO)[C@@H](O)[C@H](O)[C@H]3O)C12 (stereo not given in full) | – | inactive | –
38 | C=C[C@H]1[C@H](O[C@@H]2O[C@H](CO)[C@@H](O)[C@H](O)[C@H]2O)OC=C(C(=O)OC)[C@H]1C[C@@H]1N[C@H](C(=O)O)Cc2c1[nH]c1ccccc21 | 2.01 | – | –
39 | CC1OC(OC2C(O)C(C(=O)O)OC(OC3CCC4(C)C(CCC5(C)C4C=CC4=C6CC(C)(C)CC(O)C6(C)CCC45C)C3(C)C)C2OC2OCC(O)C(O)C2O)C(O)C(O)C1O (stereo not given) | -1.54 | – | –
40 | CNC(=O)O[C@H]1COc2ccc(N3CCN(C4COC4)CC3)cc2[C@@H]1NC(=O)c1ccc(F)cc1 | -2.36 | – | –
